Sampled rows, rich in hits. Any-hit rate of the full collection: about 5.9%.
GLP1R inv ag – GLP-1 receptor (human) inverse agonism; P43220; HEK293 GLP-1R CRE-luciferase, luminescence, 24 h; GLP-1R form is constitutively active; Potency, µM (top dose mostly 38.3 µM), without a hit: top-dose activity change, negative = inhibition, actives largely listed as inhibitors; 410,000 compounds, 1.6% hits; also: % is scaled to controls: 0 for no effect and ±100 for the full control effect; nearly all actives have a fitted effect of over 55% in size
Target sequence (P43220 whole entry, looked up): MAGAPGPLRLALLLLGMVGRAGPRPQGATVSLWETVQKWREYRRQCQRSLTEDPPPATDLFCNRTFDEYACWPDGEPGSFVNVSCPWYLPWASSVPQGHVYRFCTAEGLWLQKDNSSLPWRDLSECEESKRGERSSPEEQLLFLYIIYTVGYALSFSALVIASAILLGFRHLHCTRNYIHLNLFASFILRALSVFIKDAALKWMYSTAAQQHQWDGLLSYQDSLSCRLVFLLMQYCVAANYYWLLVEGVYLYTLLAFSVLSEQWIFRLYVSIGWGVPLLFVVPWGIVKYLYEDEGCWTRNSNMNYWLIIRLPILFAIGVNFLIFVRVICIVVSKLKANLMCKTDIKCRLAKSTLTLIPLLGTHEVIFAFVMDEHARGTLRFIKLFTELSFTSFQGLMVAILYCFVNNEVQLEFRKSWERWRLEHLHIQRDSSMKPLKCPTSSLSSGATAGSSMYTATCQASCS
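Readout was luciferase luminescence, measured 12 min after detection reagent at room temperature. Beforehand, GLP-1R reporter HEK293 cells had sat 12 h, then received compounds for 24 hr at 37 deg C.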
VP16 counter – Gal4-VP16 reporter inhibition counter-screen; Drosophila S2 Gal4-VP16 UAS-luciferase, luminescence, 20 h; Potency, µM (titrated, usually from 53.6 µM), inactives show at the top dose activity, negative = inhibition, hits mostly inhibitors; 310,000 compounds, 3.5% hits;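 also: Gal4-VP16 expression switched on by copper sulfate through the metallothionein promoter; % is scaled to controls: 0 for no effect and ±100 for the full control effect; nearly all actives have a fitted effect of over 50% in size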
RORg inh – inhibitors of mouse ROR gamma transcriptional activity; 310,000 compounds, 5.4% hits; Potency, µM (doses to about 53.6 µM), without a hit: top-dose activity change, negative = inhibition, hits mostly inhibitors; Drosophila S2 Gal4-RORgamma UAS-luciferase reporter, 20 h; P51450; also: % is scaled to controls: 0 for no effect and ±100 for the full control effect; nearly all actives have a fitted effect of over 60% in size
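Read-out: Photinus luciferase luminescence; inhibitors lower reporter signal. Insect Schneider cells with Gal4-ROR gamma fusion under metallothionein promoter, UAS reporter; 700 uM final copper sulfate induction, 20 hr, ambient temperature.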
GLP-1R agonist – GLP-1 receptor (human) agonism. HEK293 GLP-1R CRE-luciferase, luminescence, 4-6 h; cells express a hypersensitive GLP-1R form. AID 624172. 380,000 compounds, 0.007% hits. Potency, µM (top dose mostly 45.6 µM), for inactives: at the highest dose activation, usual class: activators; also: % of control where 0% means no effect
HEK293 tox – cytotoxicity counter-screen for GLP-1 receptor inverse agonists; HEK293 cAMP-luciferase reporter cells, luminescence, 24 h; Potency, µM (highest dose often 38.3 µM), without a hit: top-dose activity change, negative = inhibition, usual class: inhibitors; 410,000 compounds, 0.13% hits;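 also: loss of luciferase light is scored as toxicity; % is scaled to controls: 0 for no effect and ±100 for the full control effect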
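Here, cytotoxicity is scored as loss of luminescence. The MLSMR collection was tested on cells seeded in medium containing 10% Nu serum, with a 24 hr compound exposure preceded by 12 hours of culture.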
Numbers without * were called inactive; u = inconclusive; x = not tested or not shown; [ ] = another dose, or the depositor's remark. Calls follow the shape of the dose curve; as a rule, active = well fitted curve in the direction sought with a large enough effect; inconclusive = small, poorly fitted or top-dose-only effect, or another doubt; inactive = no such curve, though single readings can be large; an effect the other way counts as inactive or inconclusive. Potency is read from the fitted curve at half-maximal effect.

SMILES	GLP1R inv ag	VP16 counter	RORg inh	GLP-1R agonist	HEK293 tox
Cc1ccc(N2CC(c3nnc(Cc4ccc(F)cc4)o3)CC2=O)cc1 (stereo not given)	9%	x	x	x	7%
C=CCSc1n[nH]c(-c2ccc(OCCC)cc2)n1	0%	u	10µM*	0%	u
O=C(NCCc1csc(-c2cccc(F)c2)n1)c1ccccc1C(F)(F)F	u	x	x	x	-3%
O=c1[nH]nc(Sc2ncnc3sccc23)n1CCc1ccccc1	5.6µM*	u	16µM*	-7%	u
Cc1cc2c(cc1C)N(C(=O)CSC1=NCCS1)C(C)(C)c1ssc(=S)c1-2	-8%	1%[0.365 µM]	4µM*	4%	-15%
COc1cccc(OC)c1OCCCCCc1c(C)n[nH]c1C	5%	-5%	u	19%	-4%
Cc1cc(C)cc(NS(=O)(=O)c2ccc(NC(=S)NC(=O)c3cccs3)cc2)c1	0%	1µM*	0.79µM*	-7%	u
Cc1ccc(NC(=S)NNS(=O)(=O)c2ccc3ccccc3c2)cc1Cl	-32%	u	11µM*	0%	-14%
COc1cc(OC)cc(C(=O)Nc2nc(CC(=O)NCc3ccccc3OC)cs2)c1	10µM*	x	x	-14%	u
Cc1ccc2c(c1)[nH]c1c(=O)n(CCC3=CCCCC3)cnc12	x	-10%	41%	x	x
O=C(NCCc1ccccc1)c1ccc2c(c1)OCCO2	u	1.3µM*	1.4µM*	-5%	12%
Cn1cnc(S(=O)(=O)N2CCCC(C(=O)Nc3cccc(C#N)c3)C2)c1 (stereo not given)	1%	x	x	x	-8%
Cc1cc(-c2ccccc2)nc(Oc2ccc(C(C)(C)C)cc2)c1S(C)(=O)=O	u	-15%	18%	14%	12%
CCCCC/C=C\C/C=C\C/C=C\CCCCC(=O)NCCCC(=O)O	x	-3%	-1%	x	x
CCOc1ccc(/C=C2\NC(=S)NC2=O)cc1	32%	u	u	-2%	-21%
CCOC(=O)Cc1csc(NC(=S)NC(=O)c2ccc(Cl)cc2)n1	u	u	7.1µM*	-13%	u
O=C(NC(=S)NC1CCCCC1)c1ccc(F)cc1	u	4.5µM*	3.2µM*	16%	u
CN(C)N(Cc1ccccc1)C(=O)C(O)(c1ccccc1)c1ccccc1	13µM*	-6%	-1%	-1%	-4%
Oc1ccc(NCc2cccc(OCc3ccccc3)c2)cc1	137%	u	11µM*	2%	13%
CC1CC(C)(C)NC(=S)N1CCC(=O)NCc1ccc(F)cc1 (stereo not given)	10%[7.66 µM]	3%	u	0%	15%[7.66 µM]
COCc1nc2ccccc2n1CCc1ccccc1	-16%	u	11µM*	5%	-2%
CCOC(=O)N1CCN(Cc2ccccc2Cl)CC1	6%	4%	-4%	0%	-18%
O=c1c2c3c(sc2[nH]c(=S)n1Cc1ccco1)CCC3	-7%	u	u	-2%	-2%
O=[N+]([O-])c1ccc(Nc2nc(N/N=C/c3cccc(F)c3)nc(N3CCCC3)n2)cc1	u	-30%	u	-8%	-2%[1.53 µM]
CCCCCCOC(=O)C(C#N)c1nc2ccccc2nc1N1CCN(CC)CC1 (stereo not given)	u	u	10µM*	1%	u
Cc1ccc(Sc2nnc(Cc3ccccc3)c3ccccc23)cc1	0%	u	13µM*	1%	10%
CC1CCCN(Cc2c(O)ccc3c(=O)c(-c4nc5ccccc5s4)c(N)oc23)C1 (stereo not given)	u	u	25µM*	-1%	14%
CC(C)CCN(Cc1ccco1)C(=O)c1cc2c(s1)-c1ccccc1OC2	u	x	x	-2%	2%
O=C(Nc1cc(Cl)cc(Cl)c1)c1ccc(F)c(S(=O)(=O)NCc2ccccc2Cl)c1	u	x	x	x	-17%
Cc1ccc(C(=O)N2CCC(C(=O)c3ccc(F)cc3)CC2)cc1	u	x	x	-1%	0%
